Drawing on PubChem BioAssay (NCATS), this text covers Potency and activity change, negative = inhibition for 40 compounds.

Inconclusive results are not listed. A call without a number means that no potency is given here. Unmarked numbers belong to inactive results. Active and inactive are the calls of the source. Calls follow the shape of the dose curve; as a rule, active = well fitted inhibition curve with a large enough effect; inconclusive = small, poorly fitted or top-dose-only effect; inactive = no such curve, though single readings can be large or run the other way.

Sequence of Rap guanine nucleotide exchange factor 3 (Homo sapiens) (O95398 whole entry, looked up): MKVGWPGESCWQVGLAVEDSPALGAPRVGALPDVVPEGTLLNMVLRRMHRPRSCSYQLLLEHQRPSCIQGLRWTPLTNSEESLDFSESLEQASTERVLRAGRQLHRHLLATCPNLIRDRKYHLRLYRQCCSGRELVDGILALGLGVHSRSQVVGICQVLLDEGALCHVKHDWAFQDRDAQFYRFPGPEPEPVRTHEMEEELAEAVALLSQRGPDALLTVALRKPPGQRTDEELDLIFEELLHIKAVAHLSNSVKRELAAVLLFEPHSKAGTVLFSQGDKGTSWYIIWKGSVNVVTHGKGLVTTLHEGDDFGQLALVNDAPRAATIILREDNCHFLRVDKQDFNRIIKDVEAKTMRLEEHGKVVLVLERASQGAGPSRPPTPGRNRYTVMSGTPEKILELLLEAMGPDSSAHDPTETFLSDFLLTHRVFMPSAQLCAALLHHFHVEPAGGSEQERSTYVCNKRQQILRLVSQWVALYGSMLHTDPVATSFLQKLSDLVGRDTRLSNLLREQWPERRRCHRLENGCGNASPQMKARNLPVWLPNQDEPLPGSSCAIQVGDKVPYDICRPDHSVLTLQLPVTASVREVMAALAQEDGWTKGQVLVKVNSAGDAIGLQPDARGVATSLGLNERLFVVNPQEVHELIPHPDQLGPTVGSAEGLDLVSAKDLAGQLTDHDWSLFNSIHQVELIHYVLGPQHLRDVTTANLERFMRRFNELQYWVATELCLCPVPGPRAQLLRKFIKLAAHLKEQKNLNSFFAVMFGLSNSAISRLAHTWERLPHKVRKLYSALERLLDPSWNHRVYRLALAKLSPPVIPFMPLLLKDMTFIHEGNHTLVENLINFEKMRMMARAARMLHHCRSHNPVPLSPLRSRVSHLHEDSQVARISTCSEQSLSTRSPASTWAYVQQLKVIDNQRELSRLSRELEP

In one assay the target is Rap guanine nucleotide exchange factor 4 (Homo sapiens) (UniProt Q8WZA2). Put plainly: Confirmatory qHTS for antagonist of cAMP-regulated guanine nucleotide exchange factor 4 (EPAC2) (AID 1645885). Also: nearly all actives have a fitted effect of over 25% in size. Also: potency is read from the fitted curve at half-maximal effect. The following applies: EPAC2 Rap1B-BODIPY-GDP exchange fluorescence, biochemical; series mostly up to 12.7 µM. (In general: Quantitative high-throughput screening tests each substance at several concentrations.)
Sequence of Rap guanine nucleotide exchange factor 4 (Homo sapiens) (Q8WZA2 whole entry, looked up): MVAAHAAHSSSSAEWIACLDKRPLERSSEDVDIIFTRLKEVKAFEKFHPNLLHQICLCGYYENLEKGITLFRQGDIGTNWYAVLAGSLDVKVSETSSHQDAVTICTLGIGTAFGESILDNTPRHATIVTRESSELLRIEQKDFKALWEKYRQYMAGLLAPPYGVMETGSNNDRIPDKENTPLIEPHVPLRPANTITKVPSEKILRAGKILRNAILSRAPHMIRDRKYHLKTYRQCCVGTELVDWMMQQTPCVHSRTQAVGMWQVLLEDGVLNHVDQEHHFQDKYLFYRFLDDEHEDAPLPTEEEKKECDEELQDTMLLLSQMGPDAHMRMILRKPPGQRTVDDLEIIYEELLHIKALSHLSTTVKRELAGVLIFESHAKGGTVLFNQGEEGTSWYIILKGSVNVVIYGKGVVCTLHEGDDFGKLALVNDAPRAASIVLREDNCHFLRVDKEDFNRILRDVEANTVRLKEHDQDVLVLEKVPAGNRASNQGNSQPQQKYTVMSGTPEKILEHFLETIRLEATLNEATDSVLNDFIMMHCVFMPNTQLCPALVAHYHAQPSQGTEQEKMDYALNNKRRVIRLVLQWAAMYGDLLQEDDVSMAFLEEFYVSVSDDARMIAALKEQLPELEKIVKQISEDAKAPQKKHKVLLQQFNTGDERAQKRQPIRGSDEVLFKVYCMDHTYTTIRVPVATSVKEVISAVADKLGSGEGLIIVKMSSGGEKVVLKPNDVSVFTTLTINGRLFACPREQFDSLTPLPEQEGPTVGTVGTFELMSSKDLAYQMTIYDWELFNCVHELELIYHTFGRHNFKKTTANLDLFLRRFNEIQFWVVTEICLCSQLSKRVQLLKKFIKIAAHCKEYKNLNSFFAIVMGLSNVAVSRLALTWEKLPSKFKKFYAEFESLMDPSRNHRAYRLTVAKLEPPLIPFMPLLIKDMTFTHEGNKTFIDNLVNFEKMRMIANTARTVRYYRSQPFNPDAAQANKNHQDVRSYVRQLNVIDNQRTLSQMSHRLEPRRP
Regarding `CCc1cccc(CC)c1N1C(=O)C2=C(SCCCS2)C1=O`, the Potency entry was “inactive”. Consider `O=C(c1cccs1)N(Cc1cccnc1)c1nc2c(Cl)cccc2s1`, for which the Potency entry was “inactive”.

With `CC(OC(=O)/C(C#N)=C/c1ccc(N(C)C)cc1)C(=O)N(C)Cc1ccccc1` (centres undefined), the Potency result was “inactive”. On the same count and under the same terms, under `Cc1cccc(-c2nc3nc(C)cc(NCc4ccccc4Cl)n3n2)c1` stands “inactive”. Consider `N=C1SC(c2ccccc2)C(=O)N1c1ncc(Cc2ccccc2Cl)s1` (centres undefined), for which the Potency entry was “inactive”. Same read-out and setting: under `O=C(O)c1ccccc1NS(=O)(=O)c1ccc(NN=Cc2cccc(Cl)c2)c([N+](=O)[O-])c1` stands “inactive”; under `O=C1CCC2CN3CCc4c([nH]c5ccccc45)C3CC2C1` (centres undefined), “inactive”; under `CCOC(=O)/C(C#N)=C/c1ccc(N2CCN(Cc3ccccc3)CC2)cc1`, “inactive”. On the same count and under the same terms, with `COc1ccc(NC(=O)c2c(-c3ccccc3)c(-c3ccccc3)nn(C)c2=O)c(OC)c1` the entry was “inactive”; with `COC(=O)c1c(C)c2c(C)cc3ccccn3c-2c1C(=O)OC`, “inactive”. Consider `CCOC(=O)C1=C(C)N=c2s/c(=C\c3cccn3C)c(=O)n2C1c1cccc(OC)c1OC` (centres undefined), for which the Potency result was “inactive”. On the same count and under the same terms, with `O=C(NN=Cc1c(O)ccc2ccccc12)c1ccncc1` the entry was “inactive”; with `COc1ccc(O)c(C(=O)c2cc(SCC(=O)O)c3nc4sc5c(c4c(=O)n3c2)CCCC5)c1`, “inactive”. The same measure, in the same setting: with `O=C(COc1cccc(OC(F)F)c1)Nc1ccc(SC(F)F)cc1` the entry was “inactive”; with `Cc1ccc(NC(=O)c2sc3nc(-c4cc5ccccc5oc4=O)[nH]c(=O)c3c2C)c(C)c1`, “inactive”. Same read-out and setting: with `COc1cc2c(c(OC)c1OC)C(c1ccc(C)cc1)CC(=O)O2` (centres undefined) the entry was “inactive”; with `COC(=O)CC(NC(=S)NC(=O)c1ccccc1)c1ccc(Br)cc1` (centres undefined), “inactive”. Turning to `COC(=O)c1ccccc1C(=O)c1cccc2ccccc12`, the Potency entry is “inactive”. On the same count and under the same terms, under `O=c1[nH]c2ccccc2nc1/C=C(\O)c1cccs1` stands “inactive”; under `COc1ccc(N=Cc2c(O)ccc3ccccc23)cc1`, “inactive”.

On to `O=S(=O)(NCC(c1ccco1)N1CCc2ccccc21)c1ccccc1` (centres undefined), for which the Potency result is “inactive”.

For the compound `CN1CCc2c(sc(NC(=O)CSc3ccccc3)c2-c2nc3ccccc3s2)C1`, the Potency entry is “inactive”. Same read-out and setting: with `O=C(NCc1ccco1)c1ccc(Cn2c(=S)[nH]c3ccccc3c2=O)cc1` the figure was 953 nM (active); with `O=C1c2cccc3c(N4CCCCC4)ccc(c23)C(=O)N1c1ccccc1O`, “inactive”.

Another assay concerns the target Rap guanine nucleotide exchange factor 3 (Homo sapiens) (UniProt O95398). Put plainly: Counterscreen qHTS for antagonist of cAMP-regulated guanine nucleotide exchange factor 3 (EPAC1) (AID 1645888).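 Also: fluorescence loss as bound BODIPY-GDP is released from Rap1B.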 The following applies: Rap1B-BODIPY-GDP nucleotide exchange, fluorescence; series mostly up to 154 µM. A digest of the protocol:
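Rap1B-BODIPY-GDP 250 nM + GDP 50 uM; cpds 7-pt, final 9.74 nM–152 uM (activator mode) or from 7.32 nM upwards (inhibitor mode); RT; FI 480/540 nm at 5 and 30 min, then ± cAMP, reread.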
(Counterscreens check selectivity or assay interference.)
In the case of `Cc1ccc2cccc(OC(=O)c3c(F)cccc3Cl)c2n1`, the Potency result was “inactive”. On the same count and under the same terms, under `COc1ccc(/C(O)=C/c2nc3ccccc3n(-c3ccccc3)c2=O)cc1` stands “inactive”; under `Oc1c(C(c2ccccc2)N2CCN(c3ccccc3)CC2)sc2nc(-c3ccco3)nn12` (centres undefined), “inactive”. In the case of `COc1ccc(C(=O)/C=C/c2ccc(N(C)C)cc2)c(OC)c1`, the Potency entry was “inactive”.

On to `CC1CCN(c2ccc3c(c2)S(=O)(=O)c2cccc(C(=O)NCc4cccc(F)c4)c2C3=O)CC1`, for which the Potency result is “inactive”. Consider `CCN(CC)c1ccc2cc(C(N)=O)c(=N)oc2c1`, for which the activity change, negative = inhibition was -1.22% [at 30.8 µM]. For `CCOc1cc(/C=N/NC(=O)c2ccc(-c3csc(Nc4ccc(C)cc4)n3)cc2)ccc1OCC(=O)O`, the Potency entry is “inactive”. For `Cc1cccc(NCc2cccc3ccccc23)n1`, the activity change, negative = inhibition is -11.4% [at 30.8 µM]. `CCN(C(=O)CN1CCN(c2ccccc2O)CC1)c1c(N)n(Cc2ccccc2)c(=O)[nH]c1=O`: the Potency result is “inactive”. The same measure, in the same setting: under `CN(C)c1ccc(C(=O)/C=C/c2ccc(Br)cc2)cc1` stands “inactive”. Regarding `CCOc1ccc(NC(=O)/C(C#N)=C/c2ccc(N3CCCC3)c(C)c2)cc1`, the activity change, negative = inhibition is 15.4% [at 30.8 µM]. `CCOc1ccc(CCN2C(=O)C(=O)N([C@@H](CC(C)C)CN3CCC[C@@H]3CN3C(=O)C(=O)NC[C@@H]3Cc3ccccc3)C[C@@H]2CC(C)C)cc1`: the Potency entry was “inactive”. On the same count and under the same terms, under `C=CCN1C(=O)c2cccc3c(N4CCCCC4)ccc(c23)C1=O` stands “inactive”. On the same count and under the same terms, under `COc1cccc(-n2c(SCC(=O)Nc3ccc(F)cc3F)nc3c([nH]c4ccccc43)c2=O)c1` stands “inactive”.

Consider `COC(=O)c1cc2sc(Cl)cc2n1Cc1cc(C)ccc1C`, for which the Potency result was “inactive”. On to `COc1ccccc1C(=O)NNC(=O)CCCN1C(=O)/C(=C/c2cccs2)SC1=S`, for which the activity change, negative = inhibition is 10.7% [at 30.8 µM]. As for `CCc1cccc(CC)c1N1C(=O)C2=C(SCCCS2)C1=O`, the Potency entry was “inactive”. On the same count and under the same terms, with `O=C(c1cccs1)N(Cc1cccnc1)c1nc2c(Cl)cccc2s1` the entry was “inactive”. As to `CC(OC(=O)/C(C#N)=C/c1ccc(N(C)C)cc1)C(=O)N(C)Cc1ccccc1` (centres undefined), the activity change, negative = inhibition is -0.358% [at 30.8 µM].

On to `Cc1cccc(-c2nc3nc(C)cc(NCc4ccccc4Cl)n3n2)c1`, for which the Potency result was “inactive”. The same measure, in the same setting: under `N=C1SC(c2ccccc2)C(=O)N1c1ncc(Cc2ccccc2Cl)s1` (centres undefined) stands “inactive”; under `O=C(O)c1ccccc1NS(=O)(=O)c1ccc(NN=Cc2cccc(Cl)c2)c([N+](=O)[O-])c1`, “inactive”. Turning to `O=C1CCC2CN3CCc4c([nH]c5ccccc45)C3CC2C1` (centres undefined), the activity change, negative = inhibition was 2.15% [at 30.8 µM]. On the same count and under the same terms, under `CCOC(=O)/C(C#N)=C/c1ccc(N2CCN(Cc3ccccc3)CC2)cc1` stands 16.8% [at 30.8 µM]. Consider `COc1ccc(NC(=O)c2c(-c3ccccc3)c(-c3ccccc3)nn(C)c2=O)c(OC)c1`, for which the Potency result is “inactive”. As for `COC(=O)c1c(C)c2c(C)cc3ccccn3c-2c1C(=O)OC`, the activity change, negative = inhibition is 9.53% [at 30.8 µM]. Regarding `CCOC(=O)C1=C(C)N=c2s/c(=C\c3cccn3C)c(=O)n2C1c1cccc(OC)c1OC` (centres undefined), the activity change, negative = inhibition is -4.43% [at 30.8 µM]. For the compound `O=C(NN=Cc1c(O)ccc2ccccc12)c1ccncc1`, the activity change, negative = inhibition is 4.58% [at 30.8 µM]. With `COc1ccc(O)c(C(=O)c2cc(SCC(=O)O)c3nc4sc5c(c4c(=O)n3c2)CCCC5)c1`, the Potency entry was “inactive”. As for `O=C(COc1cccc(OC(F)F)c1)Nc1ccc(SC(F)F)cc1`, the activity change, negative = inhibition was 8.28% [at 30.8 µM]. Take `Cc1ccc(NC(=O)c2sc3nc(-c4cc5ccccc5oc4=O)[nH]c(=O)c3c2C)c(C)c1`: the Potency entry was “inactive”. `COc1cc2c(c(OC)c1OC)C(c1ccc(C)cc1)CC(=O)O2` (centres undefined): the activity change, negative = inhibition was 6.91% [at 30.8 µM]. In the case of `COC(=O)CC(NC(=S)NC(=O)c1ccccc1)c1ccc(Br)cc1` (centres undefined), the Potency result was “inactive”. The same measure, in the same setting: under `COC(=O)c1ccccc1C(=O)c1cccc2ccccc12` stands “inactive”. Regarding `O=c1[nH]c2ccccc2nc1/C=C(\O)c1cccs1`, the activity change, negative = inhibition was -7.08% [at 30.8 µM]. The same measure, in the same setting: under `COc1ccc(N=Cc2c(O)ccc3ccccc23)cc1` stands 17.7% [at 30.8 µM].

Turning to `O=S(=O)(NCC(c1ccco1)N1CCc2ccccc21)c1ccccc1` (centres undefined), the activity change, negative = inhibition was -0.643% [at 30.8 µM].

In the case of `CN1CCc2c(sc(NC(=O)CSc3ccccc3)c2-c2nc3ccccc3s2)C1`, the Potency result was “inactive”.

In the case of `O=C(NCc1ccco1)c1ccc(Cn2c(=S)[nH]c3ccccc3c2=O)cc1`, the Potency result was “inactive”. As for `O=C1c2cccc3c(N4CCCCC4)ccc(c23)C(=O)N1c1ccccc1O`, the activity change, negative = inhibition is -4.8% [at 30.8 µM].
